Experiment [1] in a line: qHTS profiling of the MIPE4 collection as inhibitors of Plasmodium falciparum (3D7) proliferation (AID 743344).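 Note: scaled between DMSO vehicle wells and 0.29 µM artemisinin as full inhibition.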 Conditions: P. falciparum 3D7 in erythrocytes, SYBR Green DNA fluorescence, 72 h; at 28.5 µM. Put shortly:
(§1)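 Erythrocytes infected with P. falciparum (0.3% parasitemia, 2.5% hematocrit) incubated with compounds 72 h at 37 C, 5% CO2. Lysis with saponin/Triton buffer containing SYBR Green I, overnight at room temperature in the dark; DNA fluorescence (485/535 nm) normalised to 0.29 uM artemisinin and DMSO.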

The nature of experiment [2]: qHTS profiling of the MIPE4 collection as inhibitors of Plasmodium falciparum (DD2) proliferation (AID 743345). Conditions: P. falciparum Dd2 in erythrocytes, SYBR Green DNA, 72 h; at 28.5 µM unless noted. In outline: as §1
The nature of experiment [3]: qHTS profiling of the MIPE4 collection as inhibitors of Plasmodium falciparum (DD2) proliferation (Rep 2) (AID 743346). As to conditions: P. falciparum Dd2 in erythrocytes, SYBR Green DNA, 72 h; at 28.5 µM. Put shortly: as §1
Experiment [4] in a line: qHTS profiling of the MIPE4 collection as inhibitors of Plasmodium falciparum (HB3) proliferation (AID 743347).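 Note: plate controls were DMSO vehicle wells for no effect and artemisinin wells for full effect.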 Conditions: P. falciparum HB3 in erythrocytes, SYBR Green DNA, 72 h; at 28.5 µM. Put shortly: as §1
A short description of experiment [5]: High-throughput drug toxicity screening in the BPDCN cell line Gen2.2 (AID 1224824).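 Note: cells exposed to compounds for 48 h before reading; 100% = DMSO and 0% = bortezomib.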 Conditions: Gen2.2 BPDCN cells; at 45.8 µM (top of the series). Put shortly:
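Readout is ATP luminescence from Gen2.2 cells after two days of drug exposure in serum-containing medium at 37 °C. Values express percent activity, with vehicle defining full signal and 9.2 uM bortezomib defining zero.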

In experiment [1], `Clc1ccccc1C(c1ccccc1)(c1ccccc1)n1cccn1` had a parasite growth, % of DMSO control of 9.07%. The parasite growth remaining, % of DMSO control (lower = more inhibition) in experiment [2] was 34.8%. Moreover, the parasite growth, % of control (lower = inhibition) in experiment [3] amounted to 11.6%. The same molecule gave a growth, % of control in experiment [4] of 6.73%. For the same molecule, in experiment [5], the cell viability, % of control (lower = more cytotoxic) was determined as 108%.
The matching figures for `C#CC1(O)CCC2C3CCC4=CC(=O)CCC4(C)C3CCC21C` (stereo not given): 78.6%, 106%, 88%, 89% and 168%.
On to `C[C@]12CC[C@H]3[C@@H](CCC4=CC(=O)CC[C@@]43C)[C@H]1CC[C@H]2OC(=O)CCC1CCCC1`, for which the parasite growth, % of DMSO control in experiment [1] amounted to 7.86%. The parasite growth remaining, % of DMSO control (lower = more inhibition) in experiment [2] was 15.6%. Moreover, the parasite growth, % of control (lower = inhibition) in experiment [3] worked out at 18.3%. In addition, in experiment [4], the growth, % of control worked out at 6.49%. In experiment [5], the cell viability, % of control (lower = more cytotoxic) was 94%.
The matching figures for `Cc1[nH]nc2ccc(-c3cncc(OC[C@@H](N)Cc4c[nH]c5ccccc45)c3)cc12`: 18.3%, 47.9%, 20.1%, 8.77% and 1.9%.
The matching figures for `CCC(=O)OC1CCC2C3CCC4=CC(=O)CC[C@@]4(C)C3CC[C@]12C` (stereo not given in full): 89.9%, 96.4%, 125%, 94.7% and 223%.
The matching figures for `COC[C@H]1OC(=O)c2coc3c2[C@@]1(C)C1=C(C3=O)[C@@H]2CC[C@H](O)[C@@]2(C)C[C@@H]1OC(C)=O`: 93.1%, 83.2%, 79.7%, 48.8% and 5.55%.
In experiment [1], `CC(=O)OCC1=C(C(=O)O)N2C(=O)[C@@H](N)[C@@H]2SC1` registered a parasite growth, % of DMSO control of 90.9%. Besides, the parasite growth remaining, % of DMSO control (lower = more inhibition) in experiment [2] was 97.8%. In addition, the parasite growth, % of control (lower = inhibition) in experiment [3] was determined as 77.5%. In addition, the growth, % of control in experiment [4] amounted to 97.3%. Also, the cell viability, % of control (lower = more cytotoxic) in experiment [5] came to 68.5%.
The matching figures for `CC(=CCCC1=CCC(C2=CC(=O)OC2O)OC1O)CCC1=C(C)CCCC1(C)C` (stereo not given): 15.8%, 44.2%, 72%, 36% and 124%.
The matching figures for `c1ccc2c(CN3CCNCC3)cccc2c1`: 85.3%, 53.1%, 43.2%, 109% and 112%.
The matching figures for `CC(C)N(CCNC(=O)CN1CCCC1=O)C(C)C`: 101%, 17.4%, 121%, 108% and 108%.
For the molecule `CCNC(=O)C[C@@H]1N=C(c2ccc(Cl)cc2)c2cc(OC)ccc2-n2c(C)nnc21`, the parasite growth, % of DMSO control in experiment [1] was found to be 76.4%. Further, in experiment [2], the parasite growth remaining, % of DMSO control (lower = more inhibition) is 106%. Moreover, in experiment [3], the parasite growth, % of control (lower = inhibition) was found to be 99.1%. In experiment [4], this molecule yielded a growth, % of control of 94.6%. Besides, the cell viability, % of control (lower = more cytotoxic) in experiment [5] came out at 12.3%.

Values taken from PubChem BioAssay (NCATS).
